Rows were chosen to be rich in hits. Some 3.6% of all compounds tested hit in one or more screens of this group.
LMP1 NFkB inh: inhibitors of Epstein-Barr LMP1-induced NF-kappaB reporter; LMP1-induced NF-kappaB luciferase reporter cells, luminescence; inhibition, % at 12.5 µM; 350,000 compounds, 0.69% hits; AID 504558; in the data active means inhibition above about 41%; inconclusive means no clear call, values can overlap the other calls
HSF1 activator: increases HSF-1 driven luciferase reporter signal; activation, % at 9 µM; 300,000 compounds, 1.7% hits; NIH3T3-HGL HSF-1 luciferase reporter, MG132, 8 h; 100% = twice DMSO control signal;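 active means mean replicate activation of at least 50% with a set share of replicates each reaching 50%; inconclusive means only one of those two conditions met; inactive means mean below 50% and too few replicates reaching it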
TROY signal inh: TROY signaling inhibition; Q293 LMP1-TROYcd NF-kB luciferase reporter, 4 h; inhibition, % at 10 µM; 360,000 compounds, 0.98% hits; AID 1347056;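 active means compounds whose plate-normalised and pattern-corrected inhibition of the luciferase reporter signal at the single screening dose is 50% or more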
HSF1 inhib: HSF1 inhibition; NIH3T3-HGL HSE-luciferase, MG132-induced, luminescence 8 h; active compounds read low; activity change, negative = inhibition, % at 7.5 µM (by protocol); 300,000 compounds, 0.77% hits;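 active means more than half of replicate wells show activity change below -50%, luminescence cut by over half; inconclusive means some wells, but at most half, below -50%; inactive means no replicate well below -50%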;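 further: luciferase reports HSF-1 transcriptional activity via heat shock element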
LGR2 antag: Drosophila LGR2 receptor signaling inhibition; inhibition, % at 9.99 µM; HEK293 LGR2, CRE-luciferase, bursicon-stimulated, 4 h; AID 720647; 380,000 compounds, 0.35% hits;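 active means drop in luminescence signal, shown as inhibition above about 50% in the replicate tests, limit read from the data, passing the limit was not always enough; inconclusive means probably only some replicates passing the limit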;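 further: agonist challenge used bursicon conditioned medium at about half maximal strength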
TWEAK-Fn14 inh: TWEAK-Fn14 signaling inhibition; TWEAK-stimulated Fn14 reporter cells, luciferase luminescence, 8 h; inhibition, % at 10 µM; 360,000 compounds, 2% hits; in the data active means inhibition above about 50%
Hits are given with their value.

What do the screens show for `COc1ccc(NC(=O)CCc2nnc3ccc(NCc4ccc5c(c4)OCO5)nn23)cc1`?
LMP1 NFkB inh: inactive; HSF1 activator: 66.3; TROY signal inh: inactive; HSF1 inhib: inactive; LGR2 antag: inactive; TWEAK-Fn14 inh: inactive

What do the screens show for `CN1CCc2c(sc(NC(=O)c3ccc([N+](=O)[O-])o3)c2C(N)=O)C1`?
LMP1 NFkB inh: inactive; HSF1 activator: inactive; TROY signal inh: 65; HSF1 inhib: inactive; LGR2 antag: inactive; TWEAK-Fn14 inh: 52

How did C[C@@H]1CN([C@@H](C)CO)C(=O)c2cc(NC(=O)Nc3ccc(C(F)(F)F)cc3)ccc2O[C@@H](C)CCCCO[C@H]1CN(C)C(=O)Nc1cccc2ccccc12 do in these assays?
LGR2 antag: inactive

How did CC(C)(C)OC(=O)NCc1ccc(NC(=O)c2nc[nH]c2C(=O)NCCCNC(=O)c2[nH]cnc2C(=O)Nc2ccc(CNC(=O)OC(C)(C)C)cc2)cc1 do in these assays?
LMP1 NFkB inh: inactive; TROY signal inh: inactive; TWEAK-Fn14 inh: 73

Results for Cc1cccc(NC(=O)CCCCCN2C(=O)c3ccccc3C2=O)n1 ?
LMP1 NFkB inh: inactive; HSF1 activator: inactive; TROY signal inh: inactive; HSF1 inhib: inactive; TWEAK-Fn14 inh: inactive

How did Cc1ccc(NC(=O)CC(C)S(=O)(=O)c2ccc3c(c2)NC(=O)CO3)cc1C (configuration not stated) do in these assays?
LMP1 NFkB inh: inactive; HSF1 activator: inactive; TROY signal inh: inactive; HSF1 inhib: inactive; LGR2 antag: inactive; TWEAK-Fn14 inh: inactive

Results for COc1ccc(OCc2cc(-c3ccc(Cl)cc3)no2)cc1 ?
LMP1 NFkB inh: inactive; HSF1 activator: inactive; TROY signal inh: inactive; HSF1 inhib: inactive; LGR2 antag: inactive; TWEAK-Fn14 inh: inactive

What do the screens show for `COc1ccc(S(=O)(=O)Nc2ccc3c(c2)C(=O)N([C@H](C)CO)C[C@@H](C)[C@H](CN(C)C(=O)Nc2c(C)noc2C)O3)cc1`?
LGR2 antag: inactive

Results for NC(=O)c1ccccc1NC(=O)Nc1cccc(Cl)c1Cl ?
LMP1 NFkB inh: inactive; HSF1 activator: 77; TROY signal inh: inactive; HSF1 inhib: inactive; LGR2 antag: inactive; TWEAK-Fn14 inh: inactive

How did Cc1ccc(S(=O)(=O)CCN2CCN(c3ccccc3)CC2)cc1 do in these assays?
LMP1 NFkB inh: inactive; HSF1 activator: 120; TROY signal inh: inactive; HSF1 inhib: inactive; LGR2 antag: inactive; TWEAK-Fn14 inh: inactive

How did Clc1ccc2c(N/N=C/c3cccc(Br)c3)ccnc2c1 do in these assays?
LMP1 NFkB inh: inactive; HSF1 activator: inactive; TROY signal inh: inactive; HSF1 inhib: inactive; LGR2 antag: inactive; TWEAK-Fn14 inh: inactive

Results for COC(=O)/C=c1\[nH]c2nnc(C)n2c1=O ?
LMP1 NFkB inh: inactive; HSF1 activator: inactive; TROY signal inh: 50.1; HSF1 inhib: inactive; LGR2 antag: inactive; TWEAK-Fn14 inh: inactive

How did CCS(=O)(=O)C(=C1NCCO1)S(=O)(=O)CC do in these assays?
LMP1 NFkB inh: inactive; HSF1 activator: 51.7; TROY signal inh: inactive; HSF1 inhib: inactive; TWEAK-Fn14 inh: inactive

How did CCOc1ccc(OCCC(=O)OCC(=O)c2c(N)n(CC(C)C)c(=O)n(C)c2=O)cc1 do in these assays?
LMP1 NFkB inh: inactive; TROY signal inh: inactive; LGR2 antag: inactive; TWEAK-Fn14 inh: inactive

How did O=C(NCc1ccccc1)c1cc(C2CCCN(C(=O)C3CC3)C2)on1 (configuration not stated) do in these assays?
TROY signal inh: inactive; LGR2 antag: inactive; TWEAK-Fn14 inh: inactive

How did O=C(O)COc1ccc(-c2nccc(-c3ccccn3)n2)cc1 do in these assays?
LMP1 NFkB inh: inactive; HSF1 activator: inactive; TROY signal inh: inactive; HSF1 inhib: inactive; LGR2 antag: inactive; TWEAK-Fn14 inh: 61

How did CN(Cc1ccc(F)cc1)C(=O)CCc1nnc(-c2ccccc2)o1 do in these assays?
LMP1 NFkB inh: inactive; HSF1 activator: inactive; TROY signal inh: inactive; HSF1 inhib: inactive; LGR2 antag: inactive; TWEAK-Fn14 inh: inactive

Results for CCOC(=O)C1=C(c2ccccc2)NC(SCC(=O)Nc2cccc(C)c2)=C(C#N)C1c1ccco1 (configuration not stated) ?
LMP1 NFkB inh: inactive; HSF1 activator: inactive; TROY signal inh: inactive; HSF1 inhib: inactive; LGR2 antag: inactive; TWEAK-Fn14 inh: inactive

How did O=C(CC(c1ccc(F)cc1)c1ccco1)N1CCOCC1 (configuration not stated) do in these assays?
LMP1 NFkB inh: 61.3; HSF1 activator: inactive; TROY signal inh: inactive; HSF1 inhib: inactive; LGR2 antag: inactive; TWEAK-Fn14 inh: inactive

How did Cc1ccc(CSc2nnc(SCC(=O)N/N=C/c3ccc(C(=O)O)cc3)s2)cc1 do in these assays?
LMP1 NFkB inh: inactive; HSF1 activator: inactive; TROY signal inh: inactive; HSF1 inhib: inactive; LGR2 antag: 67; TWEAK-Fn14 inh: 69

Results for Cc1noc(C)c1NC(=O)Nc1ccc2c(c1)C(=O)N([C@H](C)CO)C[C@H](C)[C@@H](CN(C)C(=O)Nc1ccc(F)cc1)O2 ?
LGR2 antag: inactive

Results for CCCCN(c1ccccc1)c1ncnc(N)c1[N+](=O)[O-] ?
LMP1 NFkB inh: 46.5; HSF1 activator: inactive; TROY signal inh: inactive; HSF1 inhib: -52.1; LGR2 antag: inactive; TWEAK-Fn14 inh: 82.9

Results for O=C(Nc1cccnc1)c1ccc([N+](=O)[O-])s1 ?
LMP1 NFkB inh: inactive; TROY signal inh: inactive; LGR2 antag: inactive; TWEAK-Fn14 inh: inactive

How did COc1ccccc1C=CC(=O)C=Cc1ccccc1OC do in these assays?
LMP1 NFkB inh: 66; TROY signal inh: inactive; LGR2 antag: inactive; TWEAK-Fn14 inh: 80

How did CN(C)c1ccc(C(O)Cc2nc3ccccc3n2C)cc1 (configuration not stated) do in these assays?
LMP1 NFkB inh: inactive; HSF1 activator: inactive; TROY signal inh: 79.3; HSF1 inhib: inactive; LGR2 antag: inactive; TWEAK-Fn14 inh: 73.8

How did C=CCc1cccc(/C=N/NC(=O)CNc2cccc3ccccc23)c1O do in these assays?
LMP1 NFkB inh: inactive; HSF1 activator: inactive; TROY signal inh: inactive; HSF1 inhib: inactive; TWEAK-Fn14 inh: 69

How did CCOC(=O)c1c(NC(=S)N2CCOCC2)sc2c1CCN(C(=O)OCC)C2 do in these assays?
HSF1 activator: inactive; TROY signal inh: inactive; HSF1 inhib: inactive; LGR2 antag: 63; TWEAK-Fn14 inh: inactive

How did CC(=O)c1c(OC(=O)c2ccccc2Br)ccc2c(C)cc(=O)oc12 do in these assays?
LMP1 NFkB inh: inactive; HSF1 activator: inactive; TROY signal inh: inactive; HSF1 inhib: inactive; LGR2 antag: inactive; TWEAK-Fn14 inh: 54

What do the screens show for `Cc1ccc(C)c2[nH]c(=O)c(CN(CC3CCCO3)C(=S)NCc3ccco3)cc12` (configuration not stated)?
LMP1 NFkB inh: inactive; HSF1 activator: inactive; TROY signal inh: inactive; HSF1 inhib: inactive; LGR2 antag: inactive; TWEAK-Fn14 inh: inactive

What do the screens show for `C[C@H](NC(=O)c1nc[nH]c1C(=O)NCc1ccc(CNC(=O)OC(C)(C)C)cc1)c1ccccc1`?
LMP1 NFkB inh: inactive; TROY signal inh: inactive; LGR2 antag: inactive; TWEAK-Fn14 inh: inactive

How did CCCNC(=O)N[C@@H]1C=C[C@H](CC(=O)NC2CCCCC2)O[C@H]1CO do in these assays?
LGR2 antag: inactive

What do the screens show for `Cn1c(Oc2ccc(Cl)cc2)c(C=O)c2ccccc21`?
LMP1 NFkB inh: inactive; HSF1 activator: inactive; TROY signal inh: inactive; HSF1 inhib: inactive; TWEAK-Fn14 inh: 64

How did C[C@@H]1CN([C@H](C)CO)C(=O)c2cc(NS(=O)(=O)c3ccc(Cl)cc3)ccc2O[C@H]1CN(C)S(=O)(=O)c1ccccc1 do in these assays?
LGR2 antag: inactive
